Measurements: PubChem BioAssay (NCATS)
A number with no mark means an inactive call. Results filed as inconclusive are left out. Entries that show only a call come without a potency. Calls of active or inactive are those of the source. The call rests on the fitted dose curve; in most records, active means well fitted curve in the direction sought with a large enough effect; inconclusive means small, poorly fitted or top-dose-only effect, or another doubt; inactive means no such curve, though single readings can be large; an effect the other way counts as inactive or inconclusive.

Columns and labels:
[1] = molecular target: Cytochrome P450 3A4 (Homo sapiens) (UniProt P08684); assay: qHTS Assay for Activators of Cytochrome P450 3A4 (AID 885); further: nearly all actives have a fitted effect of over 65% in size
Sequence of Cytochrome P450 3A4 (Homo sapiens) (P08684 whole entry, looked up): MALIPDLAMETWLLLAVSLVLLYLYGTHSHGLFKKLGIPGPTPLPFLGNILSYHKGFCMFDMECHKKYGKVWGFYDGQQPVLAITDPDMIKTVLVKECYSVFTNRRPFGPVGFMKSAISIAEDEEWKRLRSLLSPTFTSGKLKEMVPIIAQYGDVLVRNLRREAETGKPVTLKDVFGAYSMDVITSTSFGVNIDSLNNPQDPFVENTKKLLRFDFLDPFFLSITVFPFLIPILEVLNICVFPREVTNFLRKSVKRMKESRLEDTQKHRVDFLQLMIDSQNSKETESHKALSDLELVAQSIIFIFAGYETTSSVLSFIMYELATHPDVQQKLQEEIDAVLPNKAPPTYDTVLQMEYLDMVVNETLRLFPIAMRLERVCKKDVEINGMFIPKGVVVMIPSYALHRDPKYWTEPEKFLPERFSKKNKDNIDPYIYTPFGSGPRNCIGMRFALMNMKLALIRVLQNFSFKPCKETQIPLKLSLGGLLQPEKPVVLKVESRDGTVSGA
How it was run: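 Steps: enzyme/substrate mix dispensed; compound added, 10 min RT; NADPH regeneration solution added, 60 min RT; luciferin detection buffer stops reaction; 20 min later luminescence measured.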

[2] = Confirmation and Secondary Assay for Modulators of Hemoglobin Beta Chain Splicing at IVS2 654 locus (AID 910);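 further: HeLa cells stably carrying EGFP split by mutant beta-globin IVS2-654 intron; per-well total GFP intensity by laser scanning cytometry after 2-day treatment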
How it was run: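 Readout: per-well total peak green fluorescence (488 nm ex, 500–520 nm em) from objects 5–250 µm, reflecting correct splicing of an EGFP-654 reporter. Compounds were applied for 2 days at 37 °C to overnight-plated HeLa EGFP-654 cells; controls were DMSO and 500 nM IVS2-654 PNA.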

[3] = Confirmation and Secondary Assay for Modulators of Hemoglobin Beta Chain Splicing at IVS2 705 locus (AID 930);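 further: HeLa cells stably expressing the EGFP-705 splicing reporter; GFP fluorescence per well restored by corrected splicing of the IVS2-705 intron in EGFP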
How it was run: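 HeLa IVS2-705 EGFP reporter cells, 500/well, compound 2 d at 37C; correct splicing yields fluorescent EGFP. Control: 500 nM antisense PNA. Read-out: total peak GFP intensity.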

[4] = molecular target: Ubiquitin carboxyl-terminal hydrolase 1 (Homo sapiens) (UniProt O94782); assay: Inhibitors of USP1/UAF1: Pilot qHTS (AID 504865); further: potency means the concentration at half of the fitted maximal effect; nearly all actives have a fitted effect of over 35% in size
Sequence of Ubiquitin carboxyl-terminal hydrolase 1 (Homo sapiens) (O94782 whole entry, looked up): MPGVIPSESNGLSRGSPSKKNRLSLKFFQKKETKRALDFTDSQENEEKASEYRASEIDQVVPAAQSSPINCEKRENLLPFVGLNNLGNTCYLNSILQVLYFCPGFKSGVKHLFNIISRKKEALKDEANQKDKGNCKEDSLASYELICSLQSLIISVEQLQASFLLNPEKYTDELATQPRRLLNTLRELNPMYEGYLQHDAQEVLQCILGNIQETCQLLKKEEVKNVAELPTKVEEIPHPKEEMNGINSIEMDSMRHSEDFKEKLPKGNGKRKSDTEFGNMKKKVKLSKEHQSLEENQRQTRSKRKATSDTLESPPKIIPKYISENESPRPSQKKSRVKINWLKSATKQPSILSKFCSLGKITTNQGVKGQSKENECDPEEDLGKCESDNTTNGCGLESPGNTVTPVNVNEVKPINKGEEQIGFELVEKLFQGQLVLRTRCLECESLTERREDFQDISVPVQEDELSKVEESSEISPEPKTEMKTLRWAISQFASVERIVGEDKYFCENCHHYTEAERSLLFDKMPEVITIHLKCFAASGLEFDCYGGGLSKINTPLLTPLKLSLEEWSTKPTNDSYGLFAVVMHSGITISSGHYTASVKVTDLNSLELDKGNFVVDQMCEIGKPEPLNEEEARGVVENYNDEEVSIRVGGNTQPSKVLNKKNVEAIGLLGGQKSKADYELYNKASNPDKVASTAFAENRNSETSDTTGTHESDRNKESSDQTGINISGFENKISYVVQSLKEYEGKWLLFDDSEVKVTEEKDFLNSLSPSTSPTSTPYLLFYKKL
How it was run: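 Enzyme-free wells gave the negative control, while test wells held 1nM USP1/UAF1 preincubated with compound for 15 min at room temperature. Ub-Rho at 150nM final started the reaction, and fluorescence at 480/540 nm was recorded kinetically.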

[5] = molecular target: Luciferin 4-monooxygenase (Photinus pyralis) (UniProt P08659); assay: Biochemical firefly luciferase enzyme assay for NPC (AID 624030); further: potency means the concentration at half of the fitted maximal effect; nearly all actives have a fitted effect of over 70% in size
Sequence of Luciferin 4-monooxygenase (Photinus pyralis) (P08659 whole entry, looked up): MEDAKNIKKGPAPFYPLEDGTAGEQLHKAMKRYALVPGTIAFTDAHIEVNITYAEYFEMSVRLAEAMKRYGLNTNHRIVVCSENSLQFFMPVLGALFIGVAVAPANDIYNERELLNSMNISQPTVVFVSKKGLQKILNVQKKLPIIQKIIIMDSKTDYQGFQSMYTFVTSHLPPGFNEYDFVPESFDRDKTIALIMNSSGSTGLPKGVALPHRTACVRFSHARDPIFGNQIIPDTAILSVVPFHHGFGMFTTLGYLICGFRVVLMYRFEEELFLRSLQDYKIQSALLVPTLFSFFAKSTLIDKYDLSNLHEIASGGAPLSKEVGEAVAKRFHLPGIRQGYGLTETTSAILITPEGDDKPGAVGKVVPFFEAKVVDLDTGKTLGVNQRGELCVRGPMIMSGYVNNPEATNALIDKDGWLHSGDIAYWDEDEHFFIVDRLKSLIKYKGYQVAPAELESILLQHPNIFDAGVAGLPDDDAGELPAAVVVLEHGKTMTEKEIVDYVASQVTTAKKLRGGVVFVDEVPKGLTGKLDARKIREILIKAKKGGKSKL
How it was run: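 Direct inhibition of firefly luciferase enzyme (10 nM final, 50 mM Tris Acetate) assessed by luminescence within 5 minutes. Percent activity scaled between DMSO and PTC124 positive control, with concentration-effect curves classified by fit quality and response.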

[6] = S16 Schwann cell viability assay (CellTiter-Glo assay) (AID 624031);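 further: native untransfected S16 rat Schwann cells; cellular ATP luminescence as a viability measure; nearly all actives have a fitted effect of over 70% in size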
How it was run: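 Following overnight culture in 10% FBS DMEM, parental S16 rat Schwann cells are dosed for 24 h at 37 °C. Viability is read as CellTiter-Glo luminescence and expressed as % activity relative to DMSO (0%) and no-cell wells.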

[7] = S16 Schwann cell PMP22 intronic element firefly luciferase assay (AID 624032); further: nearly all actives have a fitted effect of over 30% in size
How it was run: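 Luciferase reporter of PMP22 intronic-element expression in stably transfected S16 rat Schwann cells, read by ONE-Glo luminescence after 24 h compound exposure at 37 C. Activity scaled between DMSO (0%) and positive-control PTC124; concentration-effect curves quality-classified.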

[8] = NCATS anti-infectives library activity on HEK293 viability as a counter-qHTS vs the C. elegans viability qHTS (AID 1745854);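 further: HEK293 cells exposed to compounds for 24 hr before the viability read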
How it was run: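 HEK293 cells (1,500/well) exposed 24 hr at 37C to 1:5 titrations, up to 41.7 uM final; counter-screen to a C. elegans viability qHTS. Viability by CellTiter-Glo luminescence after 10 min at room temperature; digitonin as control.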

[9] = qHTS profiling for inhibitors of Plasmodium falciparum proliferation (AID 504749); further: nearly all actives have a fitted effect of over 60% in size; further: potency means the concentration at half of the fitted maximal effect; conditions: P. falciparum in erythrocytes, SYBR Green DNA, 72 h, at 28.7 µM (top of the series)
How it was run: (§1)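 Infected RBCs, 0.3% parasitemia/2.5% Hct final; cpd 72 h, 37 C, 5% CO2; lysis buffer with saponin/triton/SYBR Green I, o/n RT dark; FI 485/535; norm. to artemisinin (0.29 uM) and DMSO.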

3D7 = assay: as above; conditions: P. falciparum in erythrocytes, SYBR Green DNA, 72 h; series mostly up to 28.7 µM
How it was run: as §1

7G8 = assay: as above; conditions: P. falciparum in erythrocytes, SYBR Green DNA, 72 h; series mostly up to 28.7 µM
How it was run: as §1

AA1029 = assay: as above; conditions: P. falciparum in erythrocytes, SYBR Green DNA, 72 h; series mostly up to 28.7 µM
How it was run: as §1

AS120 = assay: as above; conditions: P. falciparum in erythrocytes, SYBR Green DNA, 72 h; series mostly up to 28.7 µM
How it was run: as §1

ATS189 = assay: as above; conditions: P. falciparum in erythrocytes, SYBR Green DNA, 72 h; series mostly up to 28.7 µM
How it was run: as §1

ATS95 = assay: as above; conditions: P. falciparum in erythrocytes, SYBR Green DNA, 72 h; series mostly up to 28.7 µM
How it was run: as §1

C2A = assay: as above; conditions: P. falciparum in erythrocytes, SYBR Green DNA, 72 h; series mostly up to 28.7 µM
How it was run: as §1

CP185 = assay: as above; conditions: P. falciparum in erythrocytes, SYBR Green DNA, 72 h; series mostly up to 28.7 µM
How it was run: as §1

CP191 = assay: as above; conditions: P. falciparum in erythrocytes, SYBR Green DNA, 72 h; series mostly up to 28.7 µM
How it was run: as §1

CP217 = assay: as above; conditions: P. falciparum in erythrocytes, SYBR Green DNA, 72 h; series mostly up to 28.7 µM
How it was run: as §1

CP237 = assay: as above; conditions: P. falciparum in erythrocytes, SYBR Green DNA, 72 h; series mostly up to 28.7 µM
How it was run: as §1

CP238 = assay: as above; conditions: P. falciparum in erythrocytes, SYBR Green DNA, 72 h; series mostly up to 28.7 µM
How it was run: as §1

CP247 = assay: as above; conditions: P. falciparum in erythrocytes, SYBR Green DNA, 72 h; series mostly up to 28.7 µM
How it was run: as §1

CP250 = assay: as above; conditions: P. falciparum in erythrocytes, SYBR Green DNA, 72 h; series mostly up to 28.7 µM
How it was run: as §1

CP252 = assay: as above; conditions: P. falciparum in erythrocytes, SYBR Green DNA, 72 h; series mostly up to 28.7 µM
How it was run: as §1

CP256 = assay: as above; conditions: P. falciparum in erythrocytes, SYBR Green DNA, 72 h; series mostly up to 28.7 µM
How it was run: as §1

CP260 = assay: as above; conditions: P. falciparum in erythrocytes, SYBR Green DNA, 72 h; series mostly up to 28.7 µM
How it was run: as §1

CP262 = assay: as above; conditions: P. falciparum in erythrocytes, SYBR Green DNA, 72 h; series mostly up to 28.7 µM
How it was run: as §1

CP265 = assay: as above; conditions: P. falciparum in erythrocytes, SYBR Green DNA, 72 h; series mostly up to 28.7 µM
How it was run: as §1

CP286 = assay: as above; conditions: P. falciparum in erythrocytes, SYBR Green DNA, 72 h; series mostly up to 28.7 µM
How it was run: as §1

CP335 = assay: as above; conditions: P. falciparum in erythrocytes, SYBR Green DNA, 72 h; series mostly up to 28.7 µM
How it was run: as §1

DFO2036 = assay: as above; conditions: P. falciparum in erythrocytes, SYBR Green DNA, 72 h; series mostly up to 28.7 µM
How it was run: as §1

DIV30 = assay: as above; conditions: P. falciparum in erythrocytes, SYBR Green DNA, 72 h; series mostly up to 28.7 µM
How it was run: as §1

Dd2 = assay: as above; conditions: P. falciparum in erythrocytes, SYBR Green DNA, 72 h; series mostly up to 28.7 µM
How it was run: as §1

ECU = assay: as above; conditions: P. falciparum in erythrocytes, SYBR Green DNA, 72 h; series mostly up to 28.7 µM
How it was run: as §1

FAB9 = assay: as above; conditions: P. falciparum in erythrocytes, SYBR Green DNA, 72 h; series mostly up to 28.7 µM
How it was run: as §1

GB4 = assay: as above; conditions: P. falciparum in erythrocytes, SYBR Green DNA, 72 h; series mostly up to 28.7 µM
How it was run: as §1

HB3 = assay: as above; conditions: P. falciparum in erythrocytes, SYBR Green DNA, 72 h; series mostly up to 28.7 µM
How it was run: as §1

ICS = assay: as above; conditions: P. falciparum in erythrocytes, SYBR Green DNA, 72 h; series mostly up to 28.7 µM
How it was run: as §1

JCK = assay: as above; conditions: P. falciparum in erythrocytes, SYBR Green DNA, 72 h; series mostly up to 28.7 µM
How it was run: as §1

N140 = assay: as above; conditions: P. falciparum in erythrocytes, SYBR Green DNA, 72 h; series mostly up to 28.7 µM
How it was run: as §1

P94_40 = assay: as above; conditions: P. falciparum in erythrocytes, SYBR Green DNA, 72 h; series mostly up to 28.7 µM
How it was run: as §1

PAD = assay: as above; conditions: P. falciparum in erythrocytes, SYBR Green DNA, 72 h; series mostly up to 28.7 µM
How it was run: as §1

PC15 = assay: as above; conditions: P. falciparum in erythrocytes, SYBR Green DNA, 72 h; series mostly up to 28.7 µM
How it was run: as §1

PC49 = assay: as above; conditions: P. falciparum in erythrocytes, SYBR Green DNA, 72 h; series mostly up to 28.7 µM
How it was run: as §1

SC27B = assay: as above; conditions: P. falciparum in erythrocytes, SYBR Green DNA, 72 h; series mostly up to 28.7 µM
How it was run: as §1

TAB109 = assay: as above; conditions: P. falciparum in erythrocytes, SYBR Green DNA, 72 h; series mostly up to 28.7 µM
How it was run: as §1

TAB113 = assay: as above; conditions: P. falciparum in erythrocytes, SYBR Green DNA, 72 h; series mostly up to 28.7 µM
How it was run: as §1

TAB165 = assay: as above; conditions: P. falciparum in erythrocytes, SYBR Green DNA, 72 h; series mostly up to 28.7 µM
How it was run: as §1

W2 = assay: as above; conditions: P. falciparum in erythrocytes, SYBR Green DNA, 72 h; series mostly up to 28.7 µM
How it was run: as §1

O=C(O)c1cc(O)c2c(c1)[C@H]([C@H]1c3cc(C(=O)O)cc(O)c3C(=O)c3c(O[C@@H]4OC(CO)C(O)C(O)C4O)cccc31)c1cccc(O[C@@H]3OC(CO)C(O)C(O)C3O)c1C2=O (stereo not given in full)
outcome [1]: inactive | Potency [2]: inactive | Potency [3]: inactive | Potency [4]: 10 µM (active) | Potency [5]: 16.1 µM (active) | Potency [6]: inactive | Potency [7]: inactive | Potency [8]: inactive | activity, negative = inhibition ([9]; parasite line A): -10% | activity, negative = inhibition ([9]; parasite line B): -4.26% | Potency (3D7): inactive | Potency (7G8): inactive | Potency (AA1029): inactive | Potency (AS120): inactive | Potency (ATS189): inactive | Potency (ATS95): inactive | Potency (C2A): inactive | Potency (CP185): inactive | Potency (CP191): inactive | Potency (CP217): inactive | Potency (CP237): inactive | Potency (CP238): inactive | Potency (CP247): inactive | Potency (CP250): inactive | Potency (CP252): inactive | Potency (CP256): inactive | Potency (CP260): inactive | Potency (CP262): inactive | Potency (CP265): inactive | Potency (CP286): inactive | Potency (CP335): inactive | Potency (DFO2036): inactive | Potency (DIV30): 15.1 µM (active) | Potency (Dd2): inactive | Potency (ECU): inactive | Potency (FAB9): inactive | Potency (GB4): 15.1 µM (active) | Potency (HB3): inactive | Potency (ICS): inactive | Potency (JCK): inactive | Potency (N140): inactive | Potency (P94_40): inactive | Potency (PAD): inactive | Potency (PC15): inactive | Potency (PC49): inactive | Potency (SC27B): inactive | Potency (TAB109): inactive | Potency (TAB113): inactive | Potency (TAB165): inactive | Potency (W2): inactive
